# Assay outcomes deposited in PubChem BioAssay by Sanford-Burnham Center for Chemical Genomics.
# A selection: hits, their analogues and other compounds. The true share with any hit is near 3.2%.
# PfGluPho inh – PfG6PD (Plasmodium falciparum) enzyme inhibition | PfGluPho enzyme, NADPH resazurin-diaphorase fluorescence | hit rate 0.78% among 350,000 | inhibition, % at 20 µM;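 active means inhibition reaching at least a set limit at 20 µM in the primary screen, cut at about 59% in these data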;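 further: 0% = DMSO wells with substrate and 100% = DMSO wells lacking glucose-6-phosphate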
# FAS TE block – blocks the thioesterase domain of human fatty acid synthase; P49327; recombinant FAS-TE, OMFH fluorogenic substrate, fluorescence endpoint; inhibition, % at 15 µM; hit rate 0.67% among 360,000; AID 602261;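 active means compounds whose normalised, plate-corrected inhibition of enzyme fluorescence in the single-dose primary screen is 50% or more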;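 further: 0% = DMSO with enzyme and 100% = substrate without enzyme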
# aDG glyco act – increases alpha dystroglycan glycosylation; Pro5-aDG cells, alpha-DG glycosylation AlphaScreen (IIH6); 0% Pro5, 100% B10-LARGE cell signal; activation, % at 10 µM; hit rate 0.22% among 360,000;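 active means activation of at least 8% versus controls, or a plate z-score of at least 8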;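 further: Pro5 are CHO cells carrying HIG-tagged alpha-DG that lacks glycosylation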
# CRFBP-R2 block – CRF-BP/CRF-R2 complex antagonism | inhibition, % at 11.8 µM | HEK293 CRF-R2/CRF-BP, CRF-induced calcium fluorescence | hit rate 0.59% among 350,000 | AID 588475;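 active means inhibition of the ligand-induced calcium signal above about 50% at the single tested concentration, limit read from the data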
# CRFR2-BP ag – agonists of human CRF-binding protein/CRF-R2 receptor complex. HEK293 CRF-R2/CRF-BP, calcium dye fluorescence (FLIPR); percent of saturating CRF peptide response. hit rate 0.46% among 350,000. AID 588473. activation, % at 13.2 µM;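 active means activation of at least 50%, plus an integration ratio under a set limit after plate pattern correction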;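 further: plate controls were neutral control wells without compound for no effect and CRF at EC100 for full effect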
# Cardio protect – myocardial damage modulation in H9c2 cells; H9c2 cardiomyocytes, H2O2 injury protection, ATPLite, 2 h; protection from H2O2 cell death, % at 20 µM; hit rate 0.63% among 360,000;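 active means compounds giving at least 50% protection of heart cells from peroxide-induced death in the single-dose screen, raw or plate-pattern-corrected value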;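 further: 0% = DMSO wells with peroxide and 100% = DMSO wells without peroxide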
# PfG6PD confirm – PfG6PD inhibition, single-dose confirmed; shares compounds with PfGluPho inh; recombinant PfGluPho, NADPH-diaphorase-resazurin fluorescence; inhibition, % at 20 µM; hit rate 34% among 2,400;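 active means inhibition of at least 50% at 20 µM in any single replicate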;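 further: 0% = DMSO with substrate and 100% = DMSO lacking glucose-6-phosphate substrate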
# Diaphorase 10uM – diaphorase inhibition or oxidation at 10 uM NADPH; shares compounds with PfGluPho inh; diaphorase-coupled resazurin reduction, fluorescence, NADPH 10 uM; inhibition, % at 20 µM; hit rate 39% among 820;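 active means average inhibition reaching 50% or more with the compound at 20 µM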;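 further: resorufin red fluorescence formed as diaphorase reduces resazurin using NADPH; 0% = DMSO with enzyme and 100% = DMSO without enzyme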
# Diaphorase 30uM – diaphorase inhibition or oxidation at 30 uM NADPH; shares compounds with PfGluPho inh; Diaphorase/resazurin coupled assay, resorufin fluorescence; inhibition, % at 20 µM; hit rate 29% among 820; AID 504863;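 active means inhibition averaging 50% or more, tested at 20 µM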;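 further: 0% = DMSO with enzyme and 100% = DMSO wells lacking diaphorase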
# * = called active by the depositor; x = not tested or not shown.
SMILES,PfGluPho inh,FAS TE block,aDG glyco act,CRFBP-R2 block,CRFR2-BP ag,Cardio protect,PfG6PD confirm,others
Nc1ncnc2c1ncn2C1OCC(O)C1O (stereo unspecified),x,-1.5,0.1,x,x,-6.9,x,
COc1cccc(N=Cc2c(O)n(-c3cccc(C)n3)c(=O)c3ccccc23)c1,26.9,13.5,-0.2,5.1,0.0,3.8,x,
Cn1c(CCc2nc3ccccc3[nH]2)nnc1SCC#N,-0.3,-3.3,-0.4,3.2,-2.8,-0.6,x,
Cc1c(Cc2ccc3c(c2)OCO3)sc(NC(=O)c2cccc3ccccc23)c1C(N)=O,86.5*,26.1,-0.5,-20.9,0.7,-15.4,29.7,
COc1ccc(N2CC(C(=O)N/N=C/c3ccccc3)CC2=O)cc1 (stereo unspecified),-6.1,-4.1,-0.1,-3.0,-3.2,2.4,x,
CC(=O)Nc1ccc2nc(CN3CCN(CC=C(C)C)C(CCO)C3)ccc2c1 (stereo unspecified),-11.1,-1.8,-0.5,3.5,1.2,13.1,x,
S=C(NC1CCCC1)N1CCN(c2ccccn2)CC1,-6.3,-4.9,0.1,-3.4,-0.7,0.2,x,
CCOc1cc(/C=N/NC(=O)C(O)(c2ccccc2)c2ccccc2)ccc1OC(=O)c1ccco1,15.2,18.2,0.0,-5.2,0.8,19.9,x,
Oc1ccc(N2CCN(c3nc(-c4cccs4)nc4ccccc34)CC2)cc1,60.4*,21.4,-0.2,3.0,-2.0,9.5,6.4,
Cc1cc(C)c2cc(C#N)c(NCCCNC(=O)c3ccncc3)nc2c1,17.4,-6.0,0.2,-15.6,-0.1,24.2,x,
CCCOc1ccc(N)cc1N,115.4*,-13.2,4.8,-11.2,13.5,-33.5,69.6*,Diaphorase 10uM=51.7*;Diaphorase 30uM=50.6*
O=C(NCCOc1ccccc1)c1ccccc1[N+](=O)[O-],1.1,-5.1,-0.4,9.5,-0.8,0.1,x,
CCOc1ccc2ccccc2c1/C=N/NC(=O)CC1(C)OCCCO1,76.6*,-10.0,-0.1,-5.2,0.4,-4.3,57.4*,Diaphorase 10uM=59.5*;Diaphorase 30uM=55.4*
CNS(=O)(=O)c1ccc2nc(NC(=O)c3ccc(N4C(=O)CCC4=O)cc3)sc2c1,63.5*,-3.2,-0.1,-3.2,0.2,23.0,40.9,
COc1ccc(-c2nc3ccccc3[nH]2)cc1,60.6*,-8.3,0.0,-0.1,-0.3,-27.7,15.1,
COCCn1nnnc1C(c1cc2cc(OC)c(OC)cc2[nH]c1=O)N1CCN(c2ccc(O)cc2)CC1 (stereo unspecified),65.4*,0.5,0.3,-3.8,-3.2,4.4,55.6*,Diaphorase 10uM=6.7;Diaphorase 30uM=-2.6
COc1cccc2cc(C(C)N(CCCN3CCOCC3)C(=S)Nc3ccc(C)c(C)c3)oc12 (stereo unspecified),13.8,22.6,-0.1,-23.6,2.8,-1.3,x,
COc1ccc(CC2=CC(=O)c3ccccc3C2=O)cc1,85.2*,19.6,-0.2,-6.2,1.3,-21.1,8.8,
Oc1ccc2ccccc2c1/C=N/c1nc2c(s1)CCCC2,42.7,-3.1,-0.1,9.3,-1.6,-5.0,x,
CC1(c2ccc3ccccc3c2)NC(=O)N(CC(=O)Nc2cccc(S(=O)(=O)N3CCOCC3)c2)C1=O (stereo unspecified),8.6,14.6,-0.4,-5.3,1.2,-3.3,x,
COC(=O)c1c(C)n(-c2ccccc2)c2ccc(O)cc12,62.9*,3.5,-0.1,-52.0,-1.1,-4.5,27.9,
O=C(c1ccc2nc(-c3ccco3)c(-c3ccco3)nc2c1)N1CCN(c2ncccn2)CC1,68.5*,-0.4,-0.3,-43.1,1.0,22.7,1.8,
COc1cccc(C=Nc2cc(C(C)C)c(O)cc2C)c1O,114.0*,-3.5,0.1,-17.3,2.0,-6.3,66.5*,Diaphorase 10uM=6.2;Diaphorase 30uM=-0.9
Cc1ccc(NC(=O)NNC(=O)CN2C(=O)COc3ccccc32)cc1,10.9,-2.0,-0.1,7.5,0.9,-1.8,x,
CC(C)c1nnc(NC(=O)c2ccc3ccccc3c2)s1,73.6*,-4.2,0.2,-31.3,0.6,-0.6,29.9,
SMILES,PfGluPho inh,FAS TE block,aDG glyco act,CRFBP-R2 block,CRFR2-BP ag,Cardio protect,PfG6PD confirm,others
CCOc1ccc2ccccc2c1/C=N/NC(=O)c1ccncc1,72.3*,0.4,-0.2,-5.2,0.2,6.6,66.4*,Diaphorase 10uM=60.8*;Diaphorase 30uM=47.0
COC(=O)C1=NN(c2ccc(C)cc2)C2(S1)SC(C(C)=O)=C(C)N2c1ccccc1 (stereo unspecified),33.4,36.0,0.2,11.6,-0.9,-5.0,x,
Cc1ccc(-n2c(SCC(=O)O)nc3c(sc(=S)n3-c3ccc(C)c(C)c3)c2=O)cc1,75.0*,-3.1,0.0,7.9,0.6,-0.5,30.8,
O=c1[nH]c(CN2CCN(c3ccc(O)cc3)CC2)nc2scc(-c3ccc(Cl)cc3)c12,78.5*,12.4,0.2,1.5,-0.7,-11.6,21.7,
COc1ccc(NC(=O)/C(C#N)=C/c2c(C)nn(-c3ccc(F)cc3)c2Cl)cc1Cl,8.8,44.9,0.3,-46.8,0.8,-5.2,x,
COc1ccc(CN2C=C3C(=O)C(C)(OC(=O)CCc4ccccc4)C(=O)C=C3C=C2c2ccc(C#N)cc2)cc1 (stereo unspecified),51.8,7.5,0.2,2.6,-1.4,10.7,x,
Cc1c(NC(=O)c2cccc(NC(=O)COc3ccc(C#N)cc3)c2)c(=O)n(-c2ccccc2)n1C,-22.2,-4.4,-0.3,8.6,2.3,-2.6,x,
COc1cccc(C(=O)Nc2sc3c(c2C(=O)O)CCCC3)c1,87.6*,-4.8,0.1,23.5,-1.7,-2.3,41.2,
Cc1noc(C)c1NC(=O)Nc1cccc2c1O[C@H](CN(C)C(=O)Nc1ccc3c(c1)OCO3)[C@@H](C)CN([C@H](C)CO)C2=O,18.8,29.4,4.6,-5.9,-0.1,10.5,x,
N#Cc1ccc(-c2nc3ccc(Br)cn3c2Cc2ccccc2)cc1,88.7*,20.6,0.4,-9.6,3.8,-8.2,12.5,
CC(Sc1nc(N2CCOCC2)c2c(c1C#N)CC(C)(C)OC2)C(=O)Nc1ccccc1 (stereo unspecified),59.9*,-15.2,-0.3,2.5,0.2,12.5,-10.5,
CCOC(=O)NC(N(O)c1cccc(Cl)c1)C(Cl)(Cl)Cl (stereo unspecified),85.1*,10.8,0.2,-8.2,-1.4,-8.2,17.6,
COc1ccc(CCNC(=O)C2CC(c3ccc([N+](=O)[O-])cc3)=NO2)cc1 (stereo unspecified),-5.9,6.5,-0.1,2.9,-1.1,2.1,x,
Cc1cc(-n2c(C)cc(C(=O)CSc3nnnn3-c3ccccc3)c2C)no1,11.7,9.4,0.0,26.5,0.2,-6.0,x,
c1cncc(CNc2ccc3c(c2)OCO3)c1,67.8*,-5.6,-0.4,6.2,-1.2,-5.0,58.1*,Diaphorase 10uM=5.0;Diaphorase 30uM=4.4
Cc1cc(O)c(C(C)C)cc1N=Cc1ccc([N+](=O)[O-])cc1,90.6*,1.9,0.4,-8.8,0.3,-1.6,62.2*,Diaphorase 10uM=49.3;Diaphorase 30uM=14.6
O=C(CCc1nc2ccccc2c(=O)[nH]1)NNC(=O)COc1ccc(Br)cc1,-18.8,1.9,-0.4,0.9,-0.6,44.9,x,
